# PubChem BioAssay AID1546 (The Scripps Research Institute Molecular Screening Center, 2009)
# The list shows a part of the results. Activity calls are given as the source filed them. Rule as the data show it: active = activation above about 45%; inactive = the rest.
# Target: Neuropeptide Y receptor type 1 (Homo sapiens) (UniProt P25929)
# Test: NPY-Y1 potentiators or agonists, confirmation, cell-based (AID 1546);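 also: cells challenged with NPY at its EC10 plus isoproterenol stimulus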
# Settings: cell-based NPY-Y1 potentiator/agonist assay; at 3.6 µM; stronger effect = higher value
# Sequence of Neuropeptide Y receptor type 1 (Homo sapiens) (P25929 whole entry, looked up): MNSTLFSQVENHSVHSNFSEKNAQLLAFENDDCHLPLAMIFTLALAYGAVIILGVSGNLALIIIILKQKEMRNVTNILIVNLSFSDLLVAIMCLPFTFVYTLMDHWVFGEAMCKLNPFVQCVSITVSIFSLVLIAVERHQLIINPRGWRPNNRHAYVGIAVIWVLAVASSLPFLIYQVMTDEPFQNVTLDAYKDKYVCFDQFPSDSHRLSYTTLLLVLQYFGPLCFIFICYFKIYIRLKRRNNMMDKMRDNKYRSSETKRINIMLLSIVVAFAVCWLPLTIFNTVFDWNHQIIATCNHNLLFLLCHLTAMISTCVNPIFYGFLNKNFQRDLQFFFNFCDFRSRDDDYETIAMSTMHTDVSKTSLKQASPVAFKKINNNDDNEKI
row,Structure (SMILES),activation
1,CC(=O)c1ccc(NC(=O)C2CC(=O)Nc3nc4ccccc4n32)cc1 (stereo unspecified),38.7% (inactive)
2,CN1C(=O)c2ccccc2C(C(=O)NCCCN2CCCC2)C1c1c[nH]c2ccccc12 (stereo unspecified),7.17% (inactive)
3,N#Cc1ccc(C(=O)Nc2nc(-c3cccs3)c(C(=O)C(F)(F)F)s2)cc1,-50.3% (inactive)
4,CC1=C/C(=N\OS(=O)(=O)c2ccccc2)C=CC1=O,7.41% (inactive)
5,COC(=O)c1ccc(NC(=O)CN(c2ccc(C)cc2)S(=O)(=O)c2c(C)n[nH]c2C)cc1,43% (inactive)
6,O=[N+]([O-])c1cc(Cl)cc(/C=N/NC(=S)Nc2cc(S(=O)(=O)N3CCOCC3)ccc2Cl)c1O,72.1% (active)
7,COCCn1nnnc1C(c1ccccc1Cl)N1CCN(c2ccccc2OC)CC1 (stereo unspecified),-14.9% (inactive)
8,Cc1cccc(OCC(O)CN2CCN(CCN3C(=O)c4cccc5cccc(c45)C3=O)CC2)c1C (stereo unspecified),63.5% (active)
9,O=C1/C(=C/c2coc3ccc(O)cc3c2=O)SC(=S)N1c1ccccc1,26.1% (inactive)
10,O=C(Nc1ccc2c(c1)CCC2)c1cccc(S(=O)(=O)Nc2ccccc2Cl)c1,5.62% (inactive)
11,Cc1ccccc1NCC(=O)N/N=C\c1ccc([N+](=O)[O-])s1,34.6% (inactive)
12,CSc1nc(-c2ccco2)nn1C(=O)c1ccccc1Cl,31.6% (inactive)
13,COC(=O)c1sc(-c2ccc(C(C)(C)C)cc2)cc1NC(=O)/C=C/C(=O)O,40.8% (inactive)
14,CCn1c2ccccc2c2cc(NC(=O)Nc3ccc([N+](=O)[O-])cc3C)ccc21,26.1% (inactive)
15,O=C(c1cccs1)N1CCN(C(=O)N2CCOCC2)CC1,-4.4% (inactive)
16,O=C(Nc1ccccc1C(F)(F)F)c1cc(-c2ccc(O)cc2)on1,2.15% (inactive)
